± gives the standard deviation.
These sequences were tested on EfPiwi piRISC loaded with L1MC piRNA (26 nt) (assay: pre-steady-state target cleavage rate (min^-1); auxiliary factor: none (no Gtsf1); guide: L1MC piRNA 5'p-UAACUAAAUACUAUGCAAGCUGUAGG; MIWI and MILI are mouse PIWI proteins and EfPiwi is from a freshwater sponge; tags in brackets are library labels; higher = faster piRNA-guided slicing of the target).
Experimental: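 Cleave-'n-Seq: a library of target RNAs (target site in constant flanks) at […] was incubated with 1 nM active freshwater sponge Ephydatia fluviatilis Piwi piRISC (synthetic 5'-monophosphorylated piRNA guide) with or without 500 nM EmGtsf1 at 33 °C for 1 min to 16 h. Uncleaved targets were sequenced and the pooled three trials fitted to a burst-and-steady-state model to give the pre-steady-state cleavage rate (min^-1). Sequence is the target site only. Fits with R² ≤ 0 are excluded.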

Sequence | pre-steady-state target cleavage rate
UCCUGGAUGAGCUUGCAUAGUAUUAUAGUUA | 0.0249 ± 0.011
UCCUGGAACAGCUUGCAUAGUAUUAACAAA | < 0.0001
UCCUGGAUGUCGAAGCAUAGUUUUUAGUUA | < 0.0001
UCCUGCUACAGCUUGCAUAGUAUUAUGAAA | < 0.0001
UCCUGGAUGUCGAACGUAUCUAUUUAAUUA | < 0.0001
UCCUGGAUGUCGAACCAUUGUAUUUAGUUA | < 0.0001
UCCUGGAUGAGCUUGCAUAGUACUUUAGUUA | 0.00423 ± 0.0036
UCCUGGAUGUCGAACGAUAUAUUUAGUUA | < 0.0001
UCCUGGAUCAGCUUGCAUAGUGUUUAGUUA | 0.00696 ± 0.0045
UCCUGGAAGAGCUUGCAUACUAUUUAGUUA | 0.00581 ± 0.0041
UCCUGGAUGUCGAAGCAUAGUAUAUUAGUUA | < 0.0001
UCCUGGAUGUCGAACGUAUCUAUUUGGUUA | < 0.0001
UCCUGGAUGUCGAACGUAUCUAUUUAGAAA [g4:g10:cont:t1A] | < 0.0001
UCCUGGAUCAGCUUGCAUAGUAUUUACUUA | < 0.0001
UCCUGGAUGUCGAACGUAUGUCUUUAGUUA | < 0.0001
UCCUGGAUGUCCUUGCAUAGUUUUUACUUA | < 0.0001
UCCUGGUUCUGCUUGCAUAGUAUUUAGUUA | 0.00563 ± 0.0047
UCCUGGAUGUCCUUGCAUACUAUUUAGAUA | < 0.0001
UCCUGGAUGUCGAAGCAAAGUAUUUACUUA | < 0.0001
UCCUGGAUGUCGAACGUAUCUAUUCAGUUA | < 0.0001

Sequence | pre-steady-state target cleavage rate
UCCUGGAUGUCGAUGCACAGUAUUUAGUUA | < 0.0001
UCCUGGAUGUCGAACGAUAAUAUUUAGUUA | < 0.0001
UCCUGGAUCAGCUUGCAUAGUAUUUACGUUA | 0.011 ± 0.006
UCCUGGAUGUCGAACGUUACUAUUAAGUUA | < 0.0001
UCCUGGAUGUCGAACGUAUCUGAUUUAGUUA | < 0.0001
UCCUGCUACAGCUUGCAUACAUUUUAGUAA | < 0.0001
UCCUGGAUGUCCUUGCAUACAAUUUAGUUA | < 0.0001
UCCUCCUACAGGAAGCAUAGUAUUUACAAA | < 0.0001
UCCUGGAUGUCGAACGUUAGUAUUUAUGUUA | < 0.0001
UCCUGGAUGUCGAUGCAUAGAAAUUAGUUA | < 0.0001
UCCUGGAUGUCGAACGUUAGUAUCUAGUUA | < 0.0001
UCCUGGAUGUCGAACGUAAGAUUUAGUUA | < 0.0001
UCCUGGAUGUCGAACGAGUAGUAUUUAGUUA | < 0.0001
UCCUGGAUGUCGAUGCAUCGUAUUUAGUUA | < 0.0001
UCCUGGAUGUCCUUGCAUAGUUUUUAGUAA | < 0.0001
UCCUGGUACAGCUUGGUAAGUAUUUACAAA | < 0.0001
UCCUGGAUGAGCUUGCAAAGUAUAUAGUUA | < 0.0001
UCCUGGAUGUCGAACGUAUGUAUUUAUUA | < 0.0001
UCCUGGAUGAGCUUGGAUUGUAUUUAGUUA | < 0.0001
UCCUGGAUCAGCUUGCAUAGUAUUAUAGUUA | 0.00759 ± 0.0041

Source: the supplement of paper PMC10338343
